Out of some 370,000 compounds screened, about 3,700 (1%) were called active.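 The calls were made as follows: active = activation above the mean over all tested compounds plus 3 SD (cut at about 0.9% in these data); inactive = the rest.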 For the sample, actives were picked, then their nearest neighbours and some compounds at random.
tested on: Nuclear hormone receptor DAF-12 (Strongyloides stercoralis); assay: S. stercoralis DAF-12 nuclear receptor activators, primary screen, cell-based, luminescence, HEK293, GRIP1 co-expression, lit1-tk-luc (AID 652126); details: HEK293 ssDAF-12/GRIP1 lit1-tk-luc reporter, at 6.8 µM, hits give high values;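 also: 0% = DMSO-only wells and 100% = 3 µM delta7-dafachronic acid wells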

SMILES	activation
COc1ccc2c(c1)NP(=S)(c1ccccc1)N2 (stereo not given)	1.75% (active)
CN(C)S(=O)(=O)c1cc(C(=O)N2CCC(C(=O)O)(c3ccccc3)CC2)ccc1Cl	-1.1% (inactive)
CCOP(=S)(OCC)C(O)CCCCCn1c(=O)c(F)cn(C2CCCO2)c1=O (stereo not given)	1.73% (active)
Cc1cc(C)c2c(c1)NP(=S)(c1ccccc1)N2 (stereo not given)	-0.09% (inactive)
O=C(CSC1c2ccccc2-c2ccccc21)N/N=C/c1ccccc1	-0.76% (inactive)
N#CC1=C(N)Oc2c(c(=O)oc3ccccc23)C1c1ccccc1OC(=O)c1cccs1 (stereo not given)	1.09% (active)
Cc1ccccc1CCC[C@@H](CC1CCCCC1)CN(C)C(=O)Oc1ccccc1	-1.05% (inactive)
COc1c(O)ccc2c1-c1c3c(cc4c1C(C2)N(C)CC4)OCO3 (stereo not given)	-0.77% (inactive)
CO[C@H]([C@H](C)/C=C/N(C)C=O)[C@@H](C)C(=O)CC[C@H](C)[C@H](O)[C@H](C)[C@H]1OC(=O)/C=C/C(C)=C/[C@H](O)[C@H](OC)C[C@@H]2C=CC[C@@H](C[C@H](OC)[C@@]3(CO3)[C@@H](OC)C[C@@H](OC)[C@@H]1C)O2	-0.84% (inactive)
COc1ccc(CNCCc2ccc3c(c2)OCO3)c(OC)c1OC	-0.57% (inactive)
O=c1c2ccccc2nc(/C=C/c2ccc(F)cc2)n1-c1ccccc1O	-0.65% (inactive)
COc1ccc(CNCCc2c[nH]c3ccccc23)cc1OC	1.6% (active)
Cc1ccc(OC(=O)N(C)C[C@@H]2OCc3cnnn3CCCC(=O)N([C@H](C)CO)C[C@@H]2C)cc1	-0.97% (inactive)
CN(C)c1nc(N(C)C)nc(N(C#N)CCCl)n1	-1.19% (inactive)
c1cncc(CNCCc2c[nH]c3ccccc23)c1	-0.72% (inactive)
COP(=O)(Sc1ccccc1)C(Cc1ccccc1)NC(=O)OCc1ccccc1 (stereo not given)	-1.15% (inactive)
COc1ccc(C2C=C(C)Oc3c2c(=O)oc2ccccc32)cc1OC (stereo not given)	-0.69% (inactive)
Clc1ccc2nc3c(c(-c4ccccc4)c2c1)CNCC3	-0.92% (inactive)
CCNc1nc2[nH]c(=O)c3c(c2s1)OC(N)=C(C#N)C3c1cccs1 (stereo not given)	-0.98% (inactive)
C[C@]12CCC3C(CC[C@H]4[C@H](O)[C@H](O)CC[C@]34C)C1CC[C@@H]2O (stereo not given in full)	-0.82% (inactive)
